# Results from PubChem BioAssay (NCATS).
# Inconclusive results are not listed. Activity calls are given as the source filed them. Calls come from the whole dose curve; as a rule, active = well fitted curve in the direction sought with a large enough effect; inconclusive = small, poorly fitted or top-dose-only effect, or another doubt; inactive = no such curve, though single readings can be large; an effect the other way counts as inactive or inconclusive. Numbered stars: 1 amine (or outer) side, 2 acyl side, 3 side chain; on linkers, the order of the positions; unused ones are H or OH. Bridge positions count the residues as written; N and C are the ends. Square brackets hold non-standard residues; d marks the D form. Peptide text beside a SMILES is read from it. I, II: the chains in the order shown. Actinocin(9to1) = Cc1c2oc3c(C)ccc(C(=O)[*:1])c3nc-2c(C(=O)[*:2])c(N)c1=O; NMeV = CN[C@H](C(=O)O)C(C)C; Sar = CNCC(=O)O
# Test: qHTS assay for measurement of the activity of small molecule inhibitors on Zika virus induced Caspase-3 activity in human astrocytoma cells (AID 1224859);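 note: plate controls were ZIKV-infected untreated cells for no effect and uninfected cells for full effect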
# Details: SNB-19 ZIKV-induced caspase-3/7, luminescence, 6 h; series mostly up to 45.7 µM; activity change, negative = inhibition: at the top concentration
# In short: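 Caspase activation in ZIKV-infected SNB-19 cells (2 FFU/cell, 6 h) measured by Caspase-Glo 3/7 luminescence after 30 min RT; compound pre-incubated 1 h; normalised to uninfected and infected controls.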
row,SMILES,"activity change, negative = inhibition"
1,CC1(C)OC[C@@H](COC(=O)CCc2ccc(OC[C@@H](O)CNCCNC(=O)N3CCOCC3)cc2)O1,-2.76% (inactive)
2,CC(=O)OCC(=O)[C@@]1(O)[C@H](C)C[C@H]2[C@@H]3CCC4=CC(=O)C=C[C@]4(C)[C@@]3(F)[C@@H](O)C[C@@]21C,-2.78% (inactive)
3,C[C@H](CCC(=O)O)[C@H]1CC[C@H]2[C@@H]3C(=O)C[C@@H]4CC(=O)CC[C@]4(C)[C@H]3CC(=O)[C@]12C,5.71% (inactive)
4,CCn1cc(C(=O)O)c(=O)c2cnc(N3CCCC3)nc21,4.3% [at 9.06 µM] (inactive)
5,O=C1OC2(c3ccc(O)cc3Oc3cc(O)ccc32)c2ccccc21,-2.09% (inactive)
6,COCc1c(C(C)C)nc(C(C)C)c(/C=C/[C@@H](O)C[C@@H](O)CC(=O)O)c1-c1ccc(F)cc1,-2.93% (inactive)
7,"Cc1c2oc3c(C)ccc(C(=O)N[C@@H]4C(=O)N[C@H](C(C)C)C(=O)N5CCC[C@H]5C(=O)N(C)CC(=O)N(C)[C@@H](C(C)C)C(=O)O[C@@H]4C)c3nc-2c(C(=O)N[C@@H]2C(=O)N[C@H](C(C)C)C(=O)N3CCC[C@H]3C(=O)N(C)CC(=O)N(C)[C@@H](C(C)C)C(=O)O[C@@H]2C)c(N)c1=O (I: T[dV]P[Sar][NMeV] / II: T[dV]P[Sar][NMeV]; ester I:1-I:C, II:1-II:C; linker I:N-II:N via Actinocin(9to1))",12% (inactive)
8,CC1(C)O[C@@H]2C[C@H]3[C@@H]4C[C@H](F)C5=CC(=O)CC[C@]5(C)[C@H]4[C@@H](O)C[C@]3(C)[C@]2(C(=O)CO)O1,9.56% (inactive)
9,CC(C)(CO)[C@@H](O)C(=O)NCCCO,7.6% (inactive)
10,COc1cc2c(cc1O)CC[C@@H]1[C@@H]2CC[C@]2(C)[C@@H](O)CC[C@@H]12,17.4% (inactive)
11,CC1(C)O[C@@H]2C[C@H]3[C@@H]4C[C@H](F)C5=CC(=O)C=C[C@]5(C)[C@H]4[C@@H](O)C[C@]3(C)[C@]2(C(=O)CO)O1,1.94% (inactive)
12,CCCCCCCCCCCCCCCC[N+](C)(C)CCN(Cc1ccc(OC)cc1)c1ncccn1,175% (inactive)
13,C=C1C[C@H]2[C@@H]3C=C(C)C4=CC(=O)CC[C@]4(C)[C@H]3CC[C@]2(C)[C@@]1(OC(C)=O)C(C)=O,-0.713% (inactive)
14,NC[C@H]1O[C@H](O[C@H]2[C@H](O)[C@@H](O[C@H]3O[C@H](CO)[C@@H](O)[C@H](N)[C@H]3O)[C@H](N)C[C@@H]2N)[C@H](N)[C@@H](O)[C@@H]1O,-6.47% [at 20.5 µM] (inactive)
15,NC(=NCCCCCCN=C(N)/N=C(\N)Nc1ccc(Cl)cc1)/N=C(\N)Nc1ccc(Cl)cc1,10.9% (inactive)
16,Oc1cc(O)c2c(c1)O[C@H](c1ccc(O)c(O)c1)[C@H](O)C2,-6.66% (inactive)
17,CCC(=O)c1c(O)cc(O)cc1O,-0.755% (inactive)
18,COc1ccc(CN2CCN(C(c3ccc(F)cc3)c3ccc(F)cc3)CC2)c(OC)c1OC,8.62% (inactive)

row,SMILES,"activity change, negative = inhibition"
1,CC(C)COC(=O)c1ccc(N)cc1,2.14% (inactive)
2,NC(CS)C(=O)O (configuration not stated),29.4% (inactive)
3,Nc1ccc(C(=O)Nc2ccccc2N)cc1,0.975% (inactive)
4,CN1[C@@H]2CC[C@H]1CC(OC(=O)c1c[nH]c3ccccc13)C2 (some centres not stated),0.0158% (inactive)
5,CC1(C)O[C@@H]2C[C@H]3[C@@H]4CCC5=CC(=O)CC[C@]5(C)[C@@]4(F)[C@@H](O)C[C@]3(C)[C@]2(C(=O)CCl)O1,4.69% (inactive)
6,CCCCCCCCCCCCCCCCCC(=O)OCC(O)CO (configuration not stated),-4.59% (inactive)
7,O=c1[nH]c(=O)n([C@H]2CCCO2)cc1F,-1.46% (inactive)
8,CC(=O)OCC(=O)[C@@]1(O)CC[C@H]2[C@@H]3CCC4=CC(=O)C=C[C@]4(C)[C@H]3[C@@H](O)C[C@@]21C,0.128% (inactive)
9,CCCC(=O)O[C@]1(C(=O)CO)CC[C@H]2[C@@H]3CCC4=CC(=O)CC[C@]4(C)[C@H]3[C@@H](O)C[C@@]21C,-0.921% (inactive)
10,COc1c(C)c2c(c(O)c1C/C=C(\C)CCC(=O)O)C(=O)OC2,8.83% (inactive)
11,CN(C)CCOc1ccccc1Cc1ccccc1,-1.08% (inactive)
12,C[C@H](O)C(=O)Nc1c(I)c(C(=O)NC(CO)CO)c(I)c(C(=O)NC(CO)CO)c1I,5.55% (inactive)
13,Nc1ccn([C@@H]2O[C@H](CO)[C@@H](O)C2(F)F)c(=O)n1,-5.23% (inactive)
14,CN=C(NC#N)Nc1ccc(C2=NNC(=O)CC2C)cc1 (configuration not stated),-1.6% (inactive)
15,Oc1c(I)cc(I)c2cccnc12,-8.51% (inactive)
16,COc1cccc2c1C(=O)c1c(O)c3c(c(O)c1C2=O)C[C@@](O)(C(=O)CO)C[C@@H]3O[C@H]1C[C@H](N)[C@H](O)[C@H](C)O1,8.9% (inactive)
17,C[C@]12CCC(=O)C=C1CC[C@H]1[C@@H]3CC[C@](O)(C(=O)CO)[C@@]3(C)C[C@H](O)[C@@]12F,0.803% (inactive)
18,CN1CCC[C@@H]1c1cccnc1,7.65% (inactive)

# Test: qHTS assay to identify small molecule inhibitors of chordoma cells - UCH-2 (AID 1259356); note: % is set by controls: 0 for no effect and ±100 for the full control effect
# Details: UCH-2 chordoma viability, CellTiter-Glo ATP luminescence, 48 h; series mostly up to 46.1 µM; activity change, negative = inhibition: at the top concentration
row,SMILES,"activity change, negative = inhibition"
1,CC(=O)OCC(=O)[C@@]1(O)[C@H](C)C[C@H]2[C@@H]3CCC4=CC(=O)C=C[C@]4(C)[C@@]3(F)[C@@H](O)C[C@@]21C,11.8% [at 20.6 µM] (inactive)
2,C[C@H](CCC(=O)O)[C@H]1CC[C@H]2[C@@H]3C(=O)C[C@@H]4CC(=O)CC[C@]4(C)[C@H]3CC(=O)[C@]12C,6.4% (inactive)
3,CCn1cc(C(=O)O)c(=O)c2cnc(N3CCCC3)nc21,8.05% [at 20.6 µM] (inactive)
4,O=C1OC2(c3ccc(O)cc3Oc3cc(O)ccc32)c2ccccc21,11.6% (inactive)
5,COCc1c(C(C)C)nc(C(C)C)c(/C=C/[C@@H](O)C[C@@H](O)CC(=O)O)c1-c1ccc(F)cc1,-16.4% (inactive)
6,"Cc1c2oc3c(C)ccc(C(=O)N[C@@H]4C(=O)N[C@H](C(C)C)C(=O)N5CCC[C@H]5C(=O)N(C)CC(=O)N(C)[C@@H](C(C)C)C(=O)O[C@@H]4C)c3nc-2c(C(=O)N[C@@H]2C(=O)N[C@H](C(C)C)C(=O)N3CCC[C@H]3C(=O)N(C)CC(=O)N(C)[C@@H](C(C)C)C(=O)O[C@@H]2C)c(N)c1=O (I: T[dV]P[Sar][NMeV] / II: T[dV]P[Sar][NMeV]; ester I:1-I:C, II:1-II:C; linker I:N-II:N via Actinocin(9to1))",-21.7% (inactive)
7,CC1(C)O[C@@H]2C[C@H]3[C@@H]4C[C@H](F)C5=CC(=O)CC[C@]5(C)[C@H]4[C@@H](O)C[C@]3(C)[C@]2(C(=O)CO)O1,3.06% [at 20.6 µM] (inactive)
8,CC(C)(CO)[C@@H](O)C(=O)NCCCO,13% (inactive)
9,CC1(C)O[C@@H]2C[C@H]3[C@@H]4C[C@H](F)C5=CC(=O)C=C[C@]5(C)[C@H]4[C@@H](O)C[C@]3(C)[C@]2(C(=O)CO)O1,1.55% [at 20.6 µM] (inactive)
10,CCCCCCCCCCCCCCCC[N+](C)(C)CCN(Cc1ccc(OC)cc1)c1ncccn1,3.35% [at 20.6 µM] (inactive)
11,C=C1C[C@H]2[C@@H]3C=C(C)C4=CC(=O)CC[C@]4(C)[C@H]3CC[C@]2(C)[C@@]1(OC(C)=O)C(C)=O,2.16% (inactive)
12,NC(=NCCCCCCN=C(N)/N=C(\N)Nc1ccc(Cl)cc1)/N=C(\N)Nc1ccc(Cl)cc1,-3.4% (inactive)
13,Oc1cc(O)c2c(c1)O[C@H](c1ccc(O)c(O)c1)[C@H](O)C2,13.7% (inactive)
14,CCC(=O)c1c(O)cc(O)cc1O,4.82% (inactive)
15,COc1ccc(CN2CCN(C(c3ccc(F)cc3)c3ccc(F)cc3)CC2)c(OC)c1OC,-2.32% (inactive)
16,CC(C)COC(=O)c1ccc(N)cc1,2.38% (inactive)

row,SMILES,"activity change, negative = inhibition"
1,NC(CS)C(=O)O (configuration not stated),3.51% (inactive)
2,Nc1ccc(C(=O)Nc2ccccc2N)cc1,0.449% (inactive)
3,CN1[C@@H]2CC[C@H]1CC(OC(=O)c1c[nH]c3ccccc13)C2 (some centres not stated),8.84% (inactive)
4,CC1(C)O[C@@H]2C[C@H]3[C@@H]4CCC5=CC(=O)CC[C@]5(C)[C@@]4(F)[C@@H](O)C[C@]3(C)[C@]2(C(=O)CCl)O1,5.25% [at 20.6 µM] (inactive)
5,CCCCCCCCCCCCCCCCCC(=O)OCC(O)CO (configuration not stated),9.07% (inactive)
6,CC(=O)OCC(=O)[C@@]1(O)CC[C@H]2[C@@H]3CCC4=CC(=O)C=C[C@]4(C)[C@H]3[C@@H](O)C[C@@]21C,4.43% (inactive)
7,CCCC(=O)O[C@]1(C(=O)CO)CC[C@H]2[C@@H]3CCC4=CC(=O)CC[C@]4(C)[C@H]3[C@@H](O)C[C@@]21C,12.5% (inactive)
8,COc1c(C)c2c(c(O)c1C/C=C(\C)CCC(=O)O)C(=O)OC2,4.06% [at 20.6 µM] (inactive)
9,CN(C)CCOc1ccccc1Cc1ccccc1,-17.3% (inactive)
10,C[C@H](O)C(=O)Nc1c(I)c(C(=O)NC(CO)CO)c(I)c(C(=O)NC(CO)CO)c1I,8.14% [at 20.6 µM] (inactive)
11,CN=C(NC#N)Nc1ccc(C2=NNC(=O)CC2C)cc1 (configuration not stated),4.35% (inactive)
12,Oc1c(I)cc(I)c2cccnc12,-29.3% (inactive)
13,COc1cccc2c1C(=O)c1c(O)c3c(c(O)c1C2=O)C[C@@](O)(C(=O)CO)C[C@@H]3O[C@H]1C[C@H](N)[C@H](O)[C@H](C)O1,0% (inactive)
14,C[C@]12CCC(=O)C=C1CC[C@H]1[C@@H]3CC[C@](O)(C(=O)CO)[C@@]3(C)C[C@H](O)[C@@]12F,0.127% (inactive)
15,CN1CCC[C@@H]1c1cccnc1,-1.07% (inactive)
